# From PubChem
# Shown is part of a subset that was picked to be rich in hits.
# KDM5B inhibitor – Primary screen for KDM5B Histone Demethylases FDH-coupled qHTS. KDM5B demethylase, FDH-coupled NADH fluorescence (FDH is formaldehyde dehydrogenase). Potency, µM (top dose mostly 57.7 µM), actives largely listed as inhibitors. hit rate 2.6% among 220,000. AID 1347165, 2019; active means well fitted inhibition curve with a large enough effect; further: 0% is about no effect; nearly all actives have a fitted effect of over 70% in size
#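 Compound dilutions met 200 nM (final) KDM5BΔAP for 10 min at room temperature before substrate addition. The substrate mix held 12.5 µM H3K4me3 with cofactors 25 µM α-ketoglutarate and 50 µM Fe²⁺. NADH signal gain over 30 min defined activity.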
# Numbers without * were called inactive; i = inactive. Potency means the concentration at half of the fitted maximal effect.
SMILES,KDM5B inhibitor
CCOc1ccc2c(n1)CCN(C(=O)Nc1ccc(CC)cc1)C2,i
Cc1ccc(CN2CCN(CC(=O)Nc3cccc4nsnc34)CC2)o1,i
Cc1ccc(NC(=O)C(C#N)=C2CCCCCCC2)cc1,i
CCC(NCc1ccc(C(N)=O)cc1)c1ccc(Cl)cc1 (stereo not given),i
Cc1cc(NC(=O)NCC2CCN(CCc3ccc(F)cc3)CC2)ccc1Br,i
Cc1cccc(S(=O)(=O)Nc2nc3ccccc3nc2Nc2cccc(F)c2)c1,i
O=C(N[C@@H]1CN(c2ncccn2)C[C@H]1CO)c1ccoc1,12.6µM*
CN1CC(=O)N(c2ccc(Cl)cc2)Cc2c1ncnc2N1CCOCC1,i
c1cncc(-c2ccnc3nc(CCC4CCCC4)nn23)c1,i
Cc1ccccc1C(=O)N[C@@H]1CN(S(C)(=O)=O)C[C@H]1CN(C)C,i
CCOc1cc(=O)n2c(c1C(=O)NCCCN1CCCc3ccccc31)CCCCC2,11.2µM*
COc1cc(=O)n2c(c1C(=O)Nc1cccc3c1CCCC3)CCCC2,i
NC(=O)C1CCN(C(=O)c2cc(C3CC3)nc3ccccc23)CC1,i
O=C(N/N=C\c1cc(Br)cs1)c1ccc(Cl)cc1,i
O=C(Cc1c[nH]c2ncc(-c3ccncc3)cc12)N1CCOCC1,i
CC(C)n1nc(C(=O)NCc2ccc3c(c2)OCO3)c2ccccc2c1=O,i
Cc1cccc(Cc2cnc(NC(=O)c3nn(C)c(=O)c4ccccc34)s2)c1,i
O=C(CN1C(=O)NC(c2ccc(Cl)cc2)C2=C1COC2=O)Nc1cc(F)ccc1F (stereo not given),i
O=C(CCc1ncc(-c2ccccc2)o1)Nc1ccc(OCc2ccccc2)cc1,i
Cn1cc(-c2nc(N3CCOCC3)cc3c2CN(CC2CC2)C3=O)cn1,i
Cc1ccc(C)c(CSc2nnc(C(N)Cc3ccccc3)o2)c1 (stereo not given),i
Cc1c(-c2ccccc2F)[nH]c2ccc(CNC(=O)CCN3CCCO3)cc12,25.1µM*
Cc1cc(CNC(=O)C2CCCCC2)c2ccccc2n1,i
O=C(c1ccc(F)cc1)N1CCN(c2ccc([N+](=O)[O-])cc2-n2cccc2)CC1,i
CCN(CC)c1cc(CCC(=O)NCCCN2CCOCC2)ccn1,25.1µM*
SMILES,KDM5B inhibitor
COc1cccc(Nc2cccc(CN3CCC(C)(NC(C)=O)C3)c2)c1 (stereo not given),i
CC1CCN(Cc2ccc(C(=O)N[C@@H]3CCNC[C@H]3O)o2)CC1,i
COc1ccc(-c2[nH]nc3ncc(-c4ccc(OC)nc4)nc23)c(C)c1,i
O=c1ccc2cc(S(=O)(=O)Oc3ccc4c(=O)c(-c5ccccc5)coc4c3)ccc2o1,i
CCN(CC)S(=O)(=O)c1ccc(C)c(NC(=O)Cc2ccccc2F)c1,i
Cc1nc(SCC(=O)NC(C)C(C)C)n(C2CCCC2)c1C (stereo not given),i
CNc1nc2c(s1)C(c1ccc(F)c(F)c1)CC(=O)N2 (stereo not given),31.6µM*
O=C(Cn1ccn2nc3c(c2c1=O)CCCC3)NCc1ccccc1,25.1µM*
CN(C)C(=O)c1ccnc(-c2nnc3ccc(N4CCCCC4)nn23)c1,i
COc1cccc(C(=O)NC2CCN(c3cc(C(F)(F)F)ncn3)CC2)c1,i
COc1cccc(/C=C/C(=O)c2ccccc2C)c1OC,i
COc1ccccc1-c1cnc2n[nH]c(-c3ccccc3C)c2n1,7.08µM*
O=C(Cc1cccc(F)c1)NCc1nnc2c(-c3nc(C4CC4)no3)cccn12,31.6µM*
COc1ccc(CN2CC3ON=C(C(=O)O)C3C2)cc1 (stereo not given),i
O=C(c1ccc(Cl)cc1)N1CC2(CCN(Cc3cccnc3)C2)Cc2ccccc21 (stereo not given),i
OCCC1CN(c2cc(C(F)(F)F)ccn2)CCN1CC1CCCCC1 (stereo not given),22.4µM*
Cn1cccc1CN[C@H]1[C@H](O)[C@@H](N2CCCC2)[C@@H]2OC[C@H]1O2,25.1µM*
CN(c1cc(=O)c2ccnc(-c3cccc(CO)c3)c2o1)C1CCOCC1,39.8µM*
COc1ccc(OCCNC(=O)c2ccc3c(c2)NC(=O)CS3)cc1,i
Cc1ccc(-c2cnc(CCC(=O)N3CCOCC3)o2)cc1C,i
COc1ccccc1-c1[nH]nc2ncc(CN(C)Cc3ccccc3)nc12,i
Cc1ccc(C2CC(=O)C3=C(C2)OC(N)=C(C#N)C3c2ccc(Cl)c(Cl)c2)cc1 (stereo not given),i
Cc1cccc(CNC(=O)CCn2ccn3nc4c(c3c2=O)CCCC4)c1,i
O=C(NCc1ccccc1F)c1ccccc1-c1ccccc1,i
Cc1ccc(NC(=O)N2CCN(c3nnnn3-c3cccc(C(C)C)c3)CC2)cc1F,i
Cc1noc(C)c1COC(=O)/C=C/c1ccc(Br)o1,i
COc1ccc(OC)c(-c2nc3ccc(-c4ccc(OC)c(OC)c4OC)cc3o2)c1,i
O=C(Nc1ccc(C2(C(=O)NCC3CC3)CCCCC2)cc1)C1CC1,i
COc1ccc(-c2nc(N3CCOCC3)cc3c2CN(CC2CC2)C3=O)cn1,35.5µM*
CC(C)N(C)C1CCN(c2nc(-c3ccncc3)nc3ccccc23)CC1,i
